Screening data as filed in PubChem.
GLP1R inv ag – acts as inverse agonist at human GLP-1 receptor | Potency, µM (series often up to 38.3 µM), inactives show at the highest dose activity change, negative = inhibition, most hits filed as inhibitors | HEK293 GLP-1R CRE-luciferase, luminescence, 24 h; GLP-1R form is constitutively active | AID 624417 | hit rate 1.6% among 410,000; note: potency is the fitted concentration of half-maximal effect; % is set by controls: 0 for no effect and ±100 for the full control effect; nearly all actives have a fitted effect of over 55% in size
Target sequence (P43220 whole entry, looked up): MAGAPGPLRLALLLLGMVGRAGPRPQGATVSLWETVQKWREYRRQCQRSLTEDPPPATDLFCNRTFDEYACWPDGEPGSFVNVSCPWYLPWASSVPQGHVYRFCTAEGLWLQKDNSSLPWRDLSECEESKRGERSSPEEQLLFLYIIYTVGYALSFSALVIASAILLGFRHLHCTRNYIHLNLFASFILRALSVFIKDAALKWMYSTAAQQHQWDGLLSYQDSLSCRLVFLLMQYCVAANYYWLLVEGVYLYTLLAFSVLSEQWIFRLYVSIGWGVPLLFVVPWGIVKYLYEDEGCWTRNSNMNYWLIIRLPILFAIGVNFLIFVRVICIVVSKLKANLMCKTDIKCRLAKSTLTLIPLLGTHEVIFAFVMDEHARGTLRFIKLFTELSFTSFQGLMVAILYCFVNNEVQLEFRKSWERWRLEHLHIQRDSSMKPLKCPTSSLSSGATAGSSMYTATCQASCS
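Readout was luciferase luminescence, measured 12 min after detection reagent at room temperature. Beforehand, GLP-1R reporter HEK293 cells had sat 12 h, then received compounds for 24 hr at 37 deg C.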
DRD3 agonist – agonists of human D3 dopamine receptor; P35462; D3R DiscoveRx beta-arrestin cells, luminescence, 90 min; max activation, %; hit rate 0.58% among 410,000; AID 652048; in the data active = max activation above about 30%; note: 0% is about no effect
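Agonist mode: compounds and dopamine controls were applied to plated cells for 90 min at 37 degrees C after an overnight attachment at 1500 cells/well. Luminescent read-out followed 30 - 60 minutes at room temperature with DiscoveRx detection reagent.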
D3 antag – antagonists of human D3 dopamine receptor. max response, negative = inhibition, %. D3R cells, DiscoveRx beta-arrestin luminescence, antagonist mode; active compounds read low. AID 652054. hit rate 2.5% among 360,000. P35462; in the data active = max response below about -50%; inconclusive = no clear call, values can overlap the other calls; note: % is set by controls: 0 for no effect and ±100 for the full control effect
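Cells expressing the human receptor were seeded at 1500 cells/well, incubated overnight at 37 degrees C in 5% CO2, then exposed to library compounds with dopamine controls for 90 minutes at 37 degrees C before luminescent detection.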
GLP1R ag – agonists of human GLP-1 receptor; P43220; HEK293 GLP-1R CRE-luciferase, luminescence, 4-6 h; cells express a hypersensitive GLP-1R form; Potency, µM (top dose mostly 45.6 µM), for the others: top-dose activation, usual class: activators; hit rate 0.007% among 380,000; note: potency is the fitted concentration of half-maximal effect; % of control where 0% means no effect
Active calls of the source: *; ? = inconclusive; nt = not tested or not shown; ! = not active in a repeat. Rows were chosen to be rich in hits. Some 4.3% of all compounds tested hit in one or more screens of this group. Unless noted, calls come from the whole dose curve; as a rule, active = well fitted curve in the direction sought with a large enough effect; inconclusive = small, poorly fitted or top-dose-only effect, or another doubt; inactive = no such curve, though single readings can be large; an effect the other way counts as inactive or inconclusive.

SMILES	GLP1R inv ag	DRD3 agonist	D3 antag	GLP1R ag
COc1ccnc(CSC(N)=Nc2ccccc2OC)c1	?	-3	-75*	2%
CCOC(=O)C(=O)/C(C#N)=C/Nc1ccccc1	0%	1	-57*	-2%
COc1ccccc1N1CCN(CC(=O)Nc2cc(F)ccc2C)CC1	?	-1	-83*	6%
CCc1ccc2ncc(S(=O)(=O)c3ccc(C)c(C)c3)c(N3CCCC3)c2c1	?	-2	-56*	9%
N=C1SC(c2ccccc2)C(=O)N1c1ncc(Cc2ccccc2)s1 (centres undefined)	-2%	-7	-56*	-20%
Nc1nc(N2CCN(C(c3ccccc3)c3ccccc3)CC2)n[nH]1	?	0	-12	1%
COc1ccc(S(=O)(=O)c2cnc3ccc(Cl)cc3c2N2CCCCC2C)cc1 (centres undefined)	?	-16	nt	nt
O=C(OCCN1CCOCC1)c1ccc(OCCN2CCOCC2)cc1	1%	1	10	-17%
CC[C@@]12C(=O)N(c3cccc(Br)c3)C(=O)N1[C@H](c1ccc(F)cc1)[C@@H]1C(=O)N(C3CCCCC3)C(=O)[C@@H]12	8.9µM*	-21	38	-3%
Cc1ccc(CN2CCC(NC(=O)c3ccccc3)CC2)cc1	20%	-19	-96*	19%
COc1ccc(C(CCN2CCN(c3ccccc3)CC2)c2c(O)cc(OC)cc2OC)cc1 (centres undefined)	?	-65	-112*	-2%
CCC(C)Sc1cccc(-c2nc3cc(C)ccn3c2NC2CCCCC2)c1 (centres undefined)	5µM*	3	7	2%
Cc1ccccc1OCC(=O)Nc1nnc(SCc2cc(=O)n3cc(Cl)ccc3n2)s1	3%	4	nt	nt
C=C(C)Cn1c(=O)c2c(nc3n2CCN3c2ccc(F)cc2)n(C)c1=O	6%	10	nt	nt
C=CCNC(=S)NN=C1CCCCCCC1	3.5µM*	-7	3	14%
CC1(C(=O)O)CCC2(C)CCC3(C)C(=CC(=O)[C@@H]4C5(C)CC[C@H](O[C@H]6O[C@H](C(=O)O)C(O)C(O)[C@H]6O[C@@H]6O[C@H](C(=O)O)C(O)C(O)C6O)C(C)(C)[C@@H]5CCC43C)[C@@H]2C1 (some centres undefined)	nt	nt	nt	2%
O=[N+]([O-])c1ccc(Sc2cccc3cccnc23)c([N+](=O)[O-])c1	?	-13	-55*	0%
OC(c1ccccc1)(c1ccc(F)cc1)C(c1ccccc1)N1CCOCC1 (centres undefined)	7.9µM*	-7	4	-12%
COC(=O)CSc1cc(C(F)(F)F)nc(-c2ccccn2)n1	6%	1	10	-12%
COc1ccc(NS(=O)(=O)c2ccc3oc(Nc4ccc5c(c4)OCCO5)nc3c2)cc1	?	5	-56*	-10%
Cc1cc(CC(=O)O)c(C)n1-c1ccc(Cl)cc1	nt	-5	nt	8%
CCOC(=O)c1ccc(NC(=O)CCc2c(C)nc3c(c(C)nn3C)c2C)cc1	-26%	5	nt	18%
COc1ccc(NC(c2ccc(F)cc2)c2nnc(-c3ccccc3Cl)o2)cc1Cl (centres undefined)	?	2	nt	nt
CCOC(=O)c1c(NC(=O)CSc2nnnn2-c2ccccc2OCC)sc2c1CC(C)(C)NC2(C)C	10µM*	1	-4	10%
CC[C@H](NC(C)C)[C@H](O)c1ccc(O)c2[nH]c(=O)ccc12	nt	45*	nt	32%
SMILES	GLP1R inv ag	DRD3 agonist	D3 antag	GLP1R ag
CN(Cc1ccc(Cl)cc1)C(CCc1ccccc1)C(=O)NC1CCCCC1 (centres undefined)	18%	-17	-60*	0%
COc1cccc(Nc2c([N+](=O)[O-])cncc2[N+](=O)[O-])c1	64%	-5	-29	3%
CNc1n[nH]c(-c2ccccc2)n1	22%	1	8	1%
COc1ccc(Cn2nnnc2C(c2ccccc2)N2CCN(C3CCCC3)CC2)cc1 (centres undefined)	?	-10	-27	5%
COCCN1CCN(c2cc(-c3ccccc3)nc3cc(-c4cccc(F)c4)nn23)CC1	7.9µM*	15	23	-18%
COc1cccc(Nc2sc(C(=O)c3ccc(Cl)cc3)c(N)c2C(=O)NCc2ccc(C)cc2)c1	?	3	nt	nt
CC(=O)Nc1ccc(NC(=O)CN2CCN(c3ccccn3)CC2)cc1	7%	11	0	9%
C=C(C)c1cccc(C(C)(C)NC(=O)N2CCCC2)c1	-22%	-11	0	5%
COc1cc(NC(=O)C(CC(C)C)NS(=O)(=O)c2ccc3c(c2)CCCC(=O)N3)cc(OC)c1 (centres undefined)	17%	5	nt	nt
C=C1C(=O)C23C(O)C1CCC2C12CCCC(C)(COC(C)=O)C1C(O)C3(O)OC2 (centres undefined)	?	-13	-95*	-10%
CCOC(=O)C1(C)CCN1C(=O)c1cccc(Cl)c1 (centres undefined)	-21%	48*	0	-6%
O=C(/C=C/c1ccccc1)NC(NC(=S)Nc1ccc(Cl)cc1Cl)C(Cl)(Cl)Cl (centres undefined)	?	-4	-10	-10%
CCn1c(SCC(=O)Nc2ccc(C(C)=O)cc2)nc2nc3c(cc2c1=O)CCCC3	13%	30*	44	8%
COc1ccccc1CN(C)C(=O)c1ccc(S(=O)(=O)NCc2ccco2)cc1	11%	0	3	6%
COC(=O)c1ccc(CN2C(=O)NC3(CCC(C)CC3)C2=O)o1 (centres undefined)	16%	-3	-65*	0%
C=CCn1c(SCC(=O)Nc2sccc2C(N)=O)nc2sc(CC)cc2c1=O	95%	35*	75	19%
CCCCN(CCCC)C1=C(C(=O)c2ccccc2)N(C)S(=O)(=O)c2ccccc21	5%	2	nt	4%
Cc1ccc(S(=O)(=O)NC2=C(N3CCN(c4ccccc4F)CC3)C(=O)c3ccccc3C2=O)cc1	16%	-3	-67*!	2%
CN1CCN(/N=C/c2ccc(-c3ccccc3)cc2)CC1	?	-14	-21	12%
Cc1ccc(NS(=O)(=O)c2ccc3c(c2)N(C)C(=O)CC(=O)N3C)cc1Cl	4%	-3	nt	nt
O=C(C[C@@H]1C/C=C\C[C@@H](Cc2ccc(F)cc2)C(=O)OC[C@@H]2CCCN2C1=O)N[C@H](CO)Cc1ccccc1	?	-5	-1	3%
CN(CC(=O)NC1CCN(Cc2ccccc2)CC1)S(=O)(=O)c1ccc(Cl)cc1	-12%	-2	?	8%
CSc1ncc(Cl)c(C(=O)N(Cc2ccc(N(C)C)cc2)Cc2ccco2)n1	?	3	nt	nt
CC1(C(=O)Nc2ccc3c(c2)OCO3)CCN1C(=O)Cc1cccs1 (centres undefined)	15%	-28	-102*	2%
CCc1nn2c(=O)cc(COC(=O)c3ccccc3NC(=O)COc3ccc(C)c(C)c3)nc2s1	2%	3	nt	nt
N=C1SC(CC(=O)Nc2ccccc2[N+](=O)[O-])C(=O)N1c1ccccc1 (centres undefined)	-5%	-15	-62*	-8%
FC(F)(F)c1cc(Sc2ccccc2)nc(-c2ccccn2)n1	0%	34*	31	?
CC(C)N(CC#CCC(O)(c1ccccc1)c1ccccc1)CCO	10µM*	4	-10	-1%
